# Hit rate of the full screen: of about 340,000 compounds, about 12,000 (3.5%) were called active. Another 18% or so got no clear call; they are omitted. The call rests on the fitted dose curve; in most records, active means well fitted inhibition curve with a large enough effect; inconclusive means small, poorly fitted or top-dose-only effect, or another doubt; inactive means no such curve, though single readings can be large or run the other way. The list comes from a sample in which actives are over-represented; it also holds similar structures and randomly drawn compounds.
# Assay: qHTS Assay for Inhibitors of Hepatitis C Virus (HCV)
# Conditions: Huh7.5.1 HCVcc-Cre infection, luciferase reporter, 44 h; series mostly up to 41.8 µM; activity change, negative = inhibition: at the top concentration
# Procedure, shortened: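 After 44 h co-culture of compound, cells and HCVcc-Cre (~0.5 moi), substrate is added for 15 min at room temperature and luciferase measured over 15 sec. Cells were seeded at 1,000/well and pre-cultured 4 h.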
# On the % scale 0 is the no-effect control and ±100 the full control effect; potency means the concentration at half of the fitted maximal effect.
Compound,"activity change, negative = inhibition",Potency
COc1cccc(-c2nc(CS(=O)CC(=O)NCc3ccc(F)cc3)c(C)o2)c1 (stereo not drawn),-6.07% (inactive),
Cc1ccc(CNC(=O)c2cccc3c2C(=O)c2ccc(N4CCC(C)CC4)cc2S3(=O)=O)cc1,,10 µM (active)
Cc1cn(C2CC(O)C(CO)O2)c(=O)n(CCCc2ccccc2)c1=O (stereo not drawn),34.1% (inactive),
O=C(CSc1nc2[nH]ncc2c(=O)n1-c1ccccc1)N1CCCc2ccccc21,-4.01% (inactive),
O=C1N[C@@H](Cc2ccccc2)C(=O)N2[C@@H]3N(S(=O)(=O)c4ccc(F)cc4)c4ccccc4[C@]3(Br)C[C@@H]12,2.9% (inactive),
CCCOc1ccc(C2c3c(oc4cc(C)c(C)cc4c3=O)C(=O)N2CCCN2CCOCC2)cc1 (stereo not drawn),-7.54% (inactive),
COc1ccc(OC)c(Nc2nc3ccccc3n3cnnc23)c1,,10 µM (active)
CCCOC(=O)c1[nH]c2c(c1C)C(=O)CC(c1cc(OC)c(OC)c(OC)c1)C2 (stereo not drawn),,4.47 µM (active)
Cc1cccc(C)c1NC(=O)CN(C)C(=O)CCC(=O)c1ccccc1,9.78% (inactive),
CC(NS(=O)(=O)c1ccc(Br)cc1)C(=O)NCC1CCCO1 (stereo not drawn),-15.1% (inactive),
CCCn1c(=N)n(CC(=O)c2ccc(Cl)c(Cl)c2)c2ccccc21,,10 µM (active)
Cc1csc(NC(=O)C2=COCCO2)n1,-13.4% (inactive),
CC(CN1CCOCC1)OC(=O)c1ccc(Cl)cc1Cl (stereo not drawn),17.4% (inactive),
CCOC(=O)c1c(NC(=S)NC(=O)c2ccco2)sc2c1CCCC2,-9.06% (inactive),
CC(C)CC(N=C1NC(C)(C)Cc2ccccc21)C(=O)O (stereo not drawn),11% (inactive),
O=Cc1cn(Cc2ccccc2)nc1-c1cccnc1,5.66% (inactive),
O=C(OCc1cc(=O)n2ccsc2n1)C1(c2ccc(Cl)cc2)CC1,-13.4% (inactive),
Cn1c(=O)[nH]c(=O)c2c1nc(Br)n2CCCCSc1nc2ccccc2o1,,12.6 µM (active)
O=C(Nc1ccccc1)Nc1nc2ccccc2s1,-12.9% (inactive),
O=C(c1ccc(Cl)nc1)N1CCN(S(=O)(=O)c2ccc3c(c2)OCCO3)CC1,-7.42% (inactive),
COc1ccc(CCNC(=O)c2ccc3c(c2)NC(=O)C(N2CCOCC2)S3)cc1OC (stereo not drawn),-4.67% (inactive),
COc1cc2c(cc1OC)C(c1ccncc1)CC(=O)N2 (stereo not drawn),29.9% (inactive),

Compound,"activity change, negative = inhibition",Potency
Cc1c[n+]([O-])ccc1[N+](=O)[O-],-10.3% (inactive),
CC[C@]12c3[nH]c4ccc(Cl)cc4c3CCN1C(=O)[C@@H](CC(=O)NCCCOC)C[C@@H]2C(=O)N1CCN(C(=O)C2CC2)CC1,-19.7% (inactive),
O=C(OCC(=O)N1CCCCCC1)c1ccc(Cl)nc1,9.32% (inactive),
COc1ccccc1C(=O)NCCC(=O)NN1C(=O)NC2(CCCCC2)C1=O,19.8% (inactive),
O=C1c2ccccc2C(=O)N1CCC#Cc1ccc2cc(C3(O)CCCCC3)oc(=O)c2c1,-24.6% (inactive),
O=C(CCCCCCCC(=O)N1CCCCC1)N1CCCCC1,-4.7% (inactive),
NC(=O)C1CCN(C(=O)c2cc(S(=O)(=O)N3CCN(c4ccccc4)CC3)ccc2Cl)CC1,-5.21% (inactive),
CC(=O)Nc1ccc(NC(=O)COc2ncnc3ccccc23)cc1,25.3% (inactive),
COC(=O)[C@H](C)NC(=O)Nc1ccc(OC(F)(F)F)cc1,8.34% (inactive),
c1ccc(C(=NNc2nc3ccccc3s2)c2ccccn2)cc1,,1.58 µM (active)
O=C(COc1ccc([N+](=O)[O-])cc1Cl)Nc1ccc2[nH]c(=O)[nH]c2c1,1.57% (inactive),
COCCCn1c(SCc2cccc(OC)c2)nc2cc(OC)c(OC)cc2c1=N,,7.08 µM (active)
COc1ccc(/C=N/NS(=O)(=O)c2ccc(NC(C)=O)cc2)cc1,-10.6% (inactive),
Cc1cc(NC(=O)CSC2=NS(=O)(=O)c3cc(Cl)ccc3N2)no1,1.9% (inactive),
Cc1cccc(NC(=O)Nc2ccc(OCc3ccccc3)cc2)n1,-13.2% (inactive),
C(#CCN1CCOCC1)CCCN1CCOCC1,2.92% (inactive),
Oc1c(C(c2ccccn2)N2CCOCC2)ccc2cccnc12 (stereo not drawn),,3.55 µM (active)
O=C(CCC(=O)N1CCN(S(=O)(=O)c2ccc(Cl)cc2)CC1)NCc1cccc(C(F)(F)F)c1,,11.2 µM (active)
CCC(C)(C)n1nnnc1C(c1cccs1)N1CCN(c2nc3ccccc3s2)CC1 (stereo not drawn),,10 µM (active)
CCOc1cc(NC(=S)NCc2ccco2)c(OCC)cc1NC(=O)c1ccco1,,2.82 µM (active)
CC(=O)Nc1ccc(-c2nc3ccccc3o2)cc1,-1.93% (inactive),
CC(C)Cc1nnc(NC(=O)CCNC(=O)c2ccccc2Cl)s1,7.34% (inactive),

Compound,"activity change, negative = inhibition",Potency
Cc1cccc(NC(=O)Nc2cccc(Oc3c(F)c(F)c(F)c(F)c3F)c2)c1,,11.2 µM (active)
CC1CCCCC12NC(=O)N(CC(=O)Nc1ccc(S(=O)(=O)Nc3ncccn3)cc1)C2=O (stereo not drawn),26.4% (inactive),
CCOc1cc(N2CCOCC2)c(OCC)cc1NC(=O)COc1cccc2cccnc12,,7.94 µM (active)
COc1ccc(CC(=O)Nc2ccc3c(c2)CCC3)cc1S(=O)(=O)N1CCOCC1,-3.24% (inactive),
COc1ccc(CNC(=O)COC(=O)c2ccc(C)c(S(=O)(=O)N3CCOCC3)c2)cc1OC,-3.02% (inactive),
O=c1[nH]c(N2CCN(Cc3ccc4c(c3)OCO4)CC2)nc2c1CCCC2,2.31% (inactive),
CSc1ccc(/C=C2\NC(=O)NC2=O)cc1,23% (inactive),
COc1ccccc1N1CCN(C(=O)c2ccc(Cl)c(S(=O)(=O)N3CCCC3)c2)CC1,,11.2 µM (active)
COc1ccccc1C(=O)Nc1ccc(C)c(S(=O)(=O)N2CCCCC2)c1,,7.08 µM (active)
CCCOc1ccc(-c2nc(N)n[nH]2)cc1,9.2% (inactive),
Cc1cccc(C)c1Nc1nnc(SCC(=O)Nc2sccc2C#N)s1,-9.42% (inactive),
COc1ccc(C(=O)Nc2nc(-c3ccc(S(=O)(=O)N4CCOCC4)cc3)cs2)cc1,,35.5 µM (active)
COc1cc(/C=C2\CCCc3c2nc2ccccc2c3C(=O)O)cc(Cl)c1O,8.48% (inactive),
CCOc1ccc(C(=O)Nc2cc(OC)ccc2OC)cc1,,8.91 µM (active)
O=C(OCCN1C(=O)c2ccccc2C1=O)[C@@H]1CC(O)CN1S(=O)(=O)c1ccccc1[N+](=O)[O-] (stereo partly drawn),-3.9% (inactive),
Cc1cc(OCc2cc(C(=O)NCc3cc(C(C)C)no3)no2)cc(C)c1Cl,5.78% (inactive),
CC(=O)N(C)c1ccc(NC(=O)Nc2cccc3ccccc23)cc1,,12.6 µM (active)
CCOc1ccc(NC(=O)COC(=O)C2CCC(=O)N2)c([N+](=O)[O-])c1 (stereo not drawn),21.4% (inactive),
Cc1ccc(-n2ncc3c2ncn2nc(-c4ccco4)nc32)c(C)c1,-1.19% (inactive),
Cn1nccc1NC(=O)Nc1ccc(OC(F)(F)F)cc1,4.83% (inactive),
COc1ccccc1CNS(=O)(=O)c1cc(C(=O)NCc2ccccn2)c(Cl)cc1Cl,-7.19% (inactive),
Cc1csc(SCC(=O)N(c2ccccc2)C(C)C)n1,13.2% (inactive),

Compound,"activity change, negative = inhibition",Potency
C#CCOCCOCCOCCNc1nc(N2CCN(C(=O)[C@H](CCC(=O)O)n3cc(CN)nn3)CC2)nc(N2CCN(C(=O)[C@H](CCC(=O)O)n3cc(CN)nn3)CC2)n1,11.3% (inactive),
Cc1cc(C(=O)N/N=C/c2cc([N+](=O)[O-])cc(C)c2O)n[nH]1,0.137% (inactive),
COc1ccc(S(=O)(=O)N2CCCC2CNC(=O)C(=O)NC2CC2)cc1 (stereo not drawn),21.9% (inactive),
COc1ccccc1NS(=O)(=O)c1ccc(C)c(C(=O)NNC(=O)c2csc(N3CCOCC3)n2)c1,-6.37% (inactive),
Cc1ccc(-c2nc3c(cnn3-c3ccccc3)c(=O)o2)cc1,18.5% (inactive),
COc1cc(CC(=O)NCc2cccs2)cc(OC)c1OC,14.3% (inactive),
O=C(C[C@@H]1C/C=C\CCC(=O)OC[C@@H]2CCCN2C1=O)NCCO,25.9% (inactive),
O=C(NNC(=O)C(O)c1ccccc1)NC1CCCCC1 (stereo not drawn),12.7% (inactive),
O=C(O)c1ccccc1N=N/C(=N/Nc1cc(S(=O)(=O)O)ccc1O)c1ccccc1,3.51% (inactive),
CCN1CCN(c2c(Cl)cccc2NC(=O)c2ccc(Br)o2)CC1,-19.6% (inactive),
CCOC(=O)C(=O)Nc1nc(-c2ccccc2)c(CC)s1,-1.32% (inactive),
CC(NC(=O)CSc1nc2c(cc1C#N)CN(C)CC2)c1ccccc1 (stereo not drawn),-20.5% (inactive),
Cc1noc(C)c1NC(=O)Nc1cccc2c1O[C@H](CN(C)C(=O)Nc1ccccc1)[C@@H](C)CN([C@H](C)CO)C2=O,25.4% (inactive),
Cc1ccccc1Nc1nc(N)nc(COC(=O)CCC(=O)c2ccc(F)cc2)n1,9.47% (inactive),
O=C(Nc1cc(S(=O)(=O)N2CCCCC2)ccc1Cl)C1COc2ccccc2O1 (stereo not drawn),,11.2 µM (active)
CCCCC[C@@H]1C=C(C(=O)O)[C@H](c2ccc(C#N)cc2)N1S(=O)(=O)c1ccc(C)cc1,-5.15% (inactive),
Cc1cc(N2CCCC2)n2nc(C)c(-c3ccccc3)c2n1,5.02% (inactive),
COc1ccc(NC(=O)CC2SC(N3CCCCC3)=NC2=O)cc1OC (stereo not drawn),17.1% (inactive),
C=CC[C@@H](CC(=O)N[C@@H](CO)Cc1ccccc1)C(=O)NCCOC(=O)[C@@H](CC=C)CC(=O)OC(C)(C)C,21.7% (inactive),
CC1CC(=NNC(=O)C2COc3ccccc3O2)CC(C)(C)C1 (stereo not drawn),-16.6% (inactive),
CCC(C)(C)n1nnnc1C(c1cccs1)N1CCN(Cc2ccccc2)CC1 (stereo not drawn),-14.5% (inactive),
O=C(Cc1ccccc1)NNC(=O)C1CCN(c2ncccn2)CC1,-20.5% (inactive),

Compound,"activity change, negative = inhibition",Potency
OC(CN=c1sc2ccccc2n1CC(O)COc1ccccc1)COc1ccccc1 (stereo not drawn),,11.2 µM (active)
CCOc1ccc(NC(=O)c2ccc(NC(=O)CN3C(=O)C(=O)N(CC(C)C)C3=O)cc2)cc1,-8.34% (inactive),
COc1ccc(OCc2cccc(C(=O)N3CCCC3)c2)cc1,-19.1% (inactive),
COc1ccc(CCNC2=C(Cl)C(=O)N(Cc3ccccc3)C2=O)cc1OC,,12.6 µM (active)
COc1ccccc1NC(=O)N1C[C@@H]2C[C@@H](C1)c1cccc(=O)n1C2,,1 µM (active)
CC(C)Cc1nnc(N)s1,35.4% (inactive),
COc1ccccc1CNS(=O)(=O)c1cc2c3c(c1)CCC(=O)N3CCC2,-27.5% (inactive),
Cc1ccc(OCC(=O)Oc2ccccc2[N+](=O)[O-])cc1,30.2% (inactive),
COc1cccc(NS(=O)(=O)c2ccc(-c3coc(C)n3)cc2)c1,-9.58% (inactive),
CCCN(C(=O)c1nc2nccc(C)n2n1)c1c(N)n(Cc2ccccc2)c(=O)[nH]c1=O,-3.26% (inactive),
CCOc1cccc2cc(C(=O)OCC(=O)Nc3c(C)cccc3CC)c(=O)oc12,7.95% (inactive),
COc1ccc(-c2nc(CS(=O)(=O)CC(=O)NCc3cccc(Br)c3)c(C)o2)cc1,8.12% (inactive),
O=[N+]([O-])c1ccc(C=NN=Cc2ccc([N+](=O)[O-])cc2)cc1,3% (inactive),
CCN(CC)CCNC(=O)c1ccc(NS(=O)(=O)c2ccc3c(c2)OCCO3)cc1,9.4% (inactive),
COc1cc(/C=C/C(=O)OCC(=O)N2CCOCC2)ccc1OCC#N,3.73% (inactive),
COc1ccc(-c2ccc3nnc(SCC(=O)Nc4ccc(NC(C)=O)cc4)n3n2)cc1,-24.5% (inactive),
C/C(CC(=O)Nc1ccc(N(C)C)cc1)=N\NC(=O)c1ccccc1F,1.05% (inactive),
O=S(=O)(NCCCc1ccccc1)c1ccc(Br)cc1,16.7% (inactive),
CC(=O)c1c(C)[nH]c(C(=O)OCC(=O)NCCC(C)C)c1C,,11.2 µM (active)
COc1ccccc1C(=O)Nc1ccc(OCC(=O)N2CCCCC2)cc1,9.06% (inactive),

# From PubChem BioAssay AID651820 (National Center for Advancing Translational Sciences (NCATS), 2012)
